Source: PMC4336329 (PLoS ONE, 2015)
Out of some 310,000 compounds screened, about 2,200 (0.71%) showed an effect of 50% or more. Effects have a minus sign here. The full list was thinned out, with strong results kept by preference.

biological target: human ether-à-go-go-related gene (hERG) potassium channel (human, UniProt Q12809); assay: primary screen, population patch clamp on CHO cells stably expressing hERG; higher = less effect of the substance
Sequence (Q12809 whole entry, looked up): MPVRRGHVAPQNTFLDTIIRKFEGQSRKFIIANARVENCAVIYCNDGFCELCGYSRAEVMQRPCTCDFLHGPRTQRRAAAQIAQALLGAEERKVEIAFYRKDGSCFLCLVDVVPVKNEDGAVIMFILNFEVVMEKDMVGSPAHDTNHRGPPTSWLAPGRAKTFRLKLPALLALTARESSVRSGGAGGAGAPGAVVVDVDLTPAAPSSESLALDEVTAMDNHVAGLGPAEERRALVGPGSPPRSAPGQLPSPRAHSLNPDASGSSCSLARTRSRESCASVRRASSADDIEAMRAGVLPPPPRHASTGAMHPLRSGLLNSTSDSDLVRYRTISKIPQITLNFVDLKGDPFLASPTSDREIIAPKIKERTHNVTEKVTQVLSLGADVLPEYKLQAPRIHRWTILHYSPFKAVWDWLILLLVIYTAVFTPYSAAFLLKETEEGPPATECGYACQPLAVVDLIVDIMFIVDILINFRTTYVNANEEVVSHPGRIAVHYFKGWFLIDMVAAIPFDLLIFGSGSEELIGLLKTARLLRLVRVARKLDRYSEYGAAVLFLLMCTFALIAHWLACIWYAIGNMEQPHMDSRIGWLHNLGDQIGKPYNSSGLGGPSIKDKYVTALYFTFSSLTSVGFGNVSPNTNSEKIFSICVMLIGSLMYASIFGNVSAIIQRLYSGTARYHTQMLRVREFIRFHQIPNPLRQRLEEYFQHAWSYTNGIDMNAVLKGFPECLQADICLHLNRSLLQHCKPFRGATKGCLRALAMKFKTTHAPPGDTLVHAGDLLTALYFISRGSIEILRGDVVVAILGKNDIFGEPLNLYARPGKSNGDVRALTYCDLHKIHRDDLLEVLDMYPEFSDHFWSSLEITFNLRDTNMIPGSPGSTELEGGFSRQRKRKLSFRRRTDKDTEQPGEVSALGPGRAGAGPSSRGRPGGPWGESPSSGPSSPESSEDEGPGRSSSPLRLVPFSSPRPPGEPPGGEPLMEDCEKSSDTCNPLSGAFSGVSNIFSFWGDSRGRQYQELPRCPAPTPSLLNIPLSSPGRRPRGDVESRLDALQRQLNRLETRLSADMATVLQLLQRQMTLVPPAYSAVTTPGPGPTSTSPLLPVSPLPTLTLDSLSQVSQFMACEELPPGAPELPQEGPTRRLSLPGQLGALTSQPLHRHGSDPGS

Q: Which “hERG current change (%, negative = inhibition) at 1uM” value does the source give for `Cc1nnc(C)c2c(C)n(C(C)c3ccccc3)c(C)c12` (stereo not shown) here?
A: -1.28%

Q: With `COC(=O)C1=C(c2cc3ccccc3o2)C[C@@H]2CC[C@H]1N2C(=O)N1CCCC1` as the compound, how does the “hERG current change (%, negative = inhibition) at 1uM” value read?
A: 7.5%

Q: `Cc1ccc(-n2cc(CN3CCC(CO)(Cc4cccc(C(F)(F)F)c4)CC3)cn2)cc1` was tested. Which “hERG current change (%, negative = inhibition) at 1uM” value did it give?
A: -64.3%

Q: `CC1(c2nnc(-c3cccc(Cl)c3)o2)CC(c2ccccc2F)=NO1` (stereo not shown) was tested. Which “hERG current change (%, negative = inhibition) at 1uM” value did it give?
A: 8.2%

Q: `CCOC(=O)c1ccc(NC(=S)N(CCCN2CCCC(C)C2)Cc2ccco2)cc1` (stereo not shown) was tested. Which “hERG current change (%, negative = inhibition) at 1uM” value did it give?
A: -42.8%

Q: How did the “hERG current change (%, negative = inhibition) at 1uM” value turn out when `CC(C)(C)SCCNC(=O)c1ccc(Cl)c([N+](=O)[O-])c1` was run?
A: 8.24%

Q: With `COC(=O)c1cc(NC(=O)C2(S(=O)(=O)c3ccc(C)cc3)CC2)cc(C(=O)OC)c1` as the compound, how does the “hERG current change (%, negative = inhibition) at 1uM” value read?
A: 0.157%

Q: Which “hERG current change (%, negative = inhibition) at 1uM” value does the source give for `Cc1ccc(CN2C(=O)CN=C(c3ccccc3)c3ccccc32)cc1` here?
A: 2.73%

Q: Which “hERG current change (%, negative = inhibition) at 1uM” value does the source give for `COc1ccc(C(=O)N2CCCN(C)CC2)cc1S(=O)(=O)N1CCCc2ccccc21` here?
A: 1.09%

Q: For `CC(=O)Nc1ccc(SCC(=O)Nc2ccccc2Oc2ccccc2)cc1`, which “hERG current change (%, negative = inhibition) at 1uM” value is on record?
A: 3.2%

Q: With `Cc1ccc(NC(=O)COc2ccc(S(=O)(=O)N3CCOCC3)cc2)cc1` as the compound, how does the “hERG current change (%, negative = inhibition) at 1uM” value read?
A: 13.6%

Q: With `COc1ccc(C(CNC(=O)COc2ccc([N+](=O)[O-])cc2)N2CCCCC2)cc1` (stereo not shown) as the compound, how does the “hERG current change (%, negative = inhibition) at 1uM” value read?
A: -52.1%

Q: Which “hERG current change (%, negative = inhibition) at 1uM” value does the source give for `O=C(Nc1ccc(Oc2ccc(Cl)cc2)cc1)c1ncn[nH]1` here?
A: 2.59%

Q: Which “hERG current change (%, negative = inhibition) at 1uM” value does the source give for `CC1CCN(CCc2nc3cc(NC(=O)COc4ccccc4)ccc3n2C)CC1` here?
A: -33.9%

Q: For `CCc1cc2c(N3CCCCC3)ncnc2s1.Cl`, which “hERG current change (%, negative = inhibition) at 1uM” value is on record?
A: 5.54%

Q: `Cc1ccc([N+](=O)[O-])c(OCCCN2CCCCCC2)c1.O=C(O)C(=O)O` was tested. Which “hERG current change (%, negative = inhibition) at 1uM” value did it give?
A: -14.5%

Q: `CC(C)c1ccc(N(CC(=O)N2CCN(Cc3ccccc3)CC2)S(C)(=O)=O)cc1` was tested. Which “hERG current change (%, negative = inhibition) at 1uM” value did it give?
A: 7.12%

Q: How did the “hERG current change (%, negative = inhibition) at 1uM” value turn out when `CC(=O)N(C)c1ccc(NC(=O)Nc2ccc(Cl)cc2)cc1` was run?
A: 8.67%

Q: How did the “hERG current change (%, negative = inhibition) at 1uM” value turn out when `CN(C)c1ccc(NS(=O)(=O)c2ccc(Cl)cc2)cc1` was run?
A: 6.28%

Q: `COc1ccc(C=C2c3ccccc3C(=O)c3ccccc32)c(OC)c1` was tested. Which “hERG current change (%, negative = inhibition) at 1uM” value did it give?
A: 7.49%

Q: `O=C(NCCc1ccc2c(c1)OCCO2)c1cc2ccccc2o1` was tested. Which “hERG current change (%, negative = inhibition) at 1uM” value did it give?
A: -16.6%

Q: For `O=C(CCS(=O)(=O)Cc1ccccc1F)NCCc1ccc(Cl)cc1`, which “hERG current change (%, negative = inhibition) at 1uM” value is on record?
A: 5.86%

Q: With `CCOC(=O)N1CCN(CC(=O)Nc2c(C(=O)OC)[nH]c3ccccc23)CC1` as the compound, how does the “hERG current change (%, negative = inhibition) at 1uM” value read?
A: 7.01%

Q: `COc1ccc(NC(=O)CN2CCN(S(=O)(=O)N3CCCCCC3)CC2)cc1` was tested. Which “hERG current change (%, negative = inhibition) at 1uM” value did it give?
A: -60.8%

Q: For `COc1ccc(Nc2nc(N)nc(CN3CCN(c4ccccn4)CC3)n2)cc1`, which “hERG current change (%, negative = inhibition) at 1uM” value is on record?
A: -37.1%

Q: With `Cc1cccn2c(=O)c3cc(C(=O)NC4CCCCC4)c(=N)n(CCN4CCOCC4)c3nc12` as the compound, how does the “hERG current change (%, negative = inhibition) at 1uM” value read?
A: -51.7%

Q: Which “hERG current change (%, negative = inhibition) at 1uM” value does the source give for `CCOc1ccc(CCNC(=O)c2ccc(=O)[nH]c2)cc1OCC` here?
A: 4.91%

Q: How did the “hERG current change (%, negative = inhibition) at 1uM” value turn out when `CCOC(=O)c1cnc2c(OC)cccc2c1Oc1ccccc1` was run?
A: 11%

Q: How did the “hERG current change (%, negative = inhibition) at 1uM” value turn out when `O=C(O)COc1ccc(C(NC(=O)c2c(F)cccc2F)NC(=O)c2c(F)cccc2F)cc1` was run?
A: 16.9%

Q: How did the “hERG current change (%, negative = inhibition) at 1uM” value turn out when `CN1CCN(C(=O)/C(=C\c2cccs2)NC(=O)c2cccs2)CC1` was run?
A: -77.3%

Q: How did the “hERG current change (%, negative = inhibition) at 1uM” value turn out when `CN1CCN(c2ccccc2NC(=O)c2cc(Br)ccc2Cl)CC1` was run?
A: -53.1%

Q: `CC1CCC/C(=C\Nc2ccc(C(=O)O)c(O)c2)C1=O` (stereo not shown) was tested. Which “hERG current change (%, negative = inhibition) at 1uM” value did it give?
A: 9.19%

Q: How did the “hERG current change (%, negative = inhibition) at 1uM” value turn out when `CCCCCCCCCCOC(=O)Cn1c(COc2cccc(OC)c2)[n+](C)c2ccccc21.[Cl-]` was run?
A: -37.3%

Q: How did the “hERG current change (%, negative = inhibition) at 1uM” value turn out when `COC(=O)C1=C(C)N(C)C(C)=C(C(=O)OC)C1c1ccc(F)c(Br)c1` was run?
A: 6.36%

Q: `O=C(NC(NC(=S)Nc1ccccc1C(=O)O)C(Cl)(Cl)Cl)c1ccco1` (stereo not shown) was tested. Which “hERG current change (%, negative = inhibition) at 1uM” value did it give?
A: 5.62%

Q: How did the “hERG current change (%, negative = inhibition) at 1uM” value turn out when `N#Cc1c(NC(=O)CCCN2C(=O)c3ccccc3C2=O)oc(-c2ccccc2)c1-c1ccccc1` was run?
A: -0.65%

Q: For `Cc1ccc(CN2CCN(CCCc3ccccc3)CC2CCO)cc1` (stereo not shown), which “hERG current change (%, negative = inhibition) at 1uM” value is on record?
A: -68.7%

Q: `COc1ccc(CCN2CC(C(=O)NCc3ccc(F)cc3)CC2=O)cc1OC` (stereo not shown) was tested. Which “hERG current change (%, negative = inhibition) at 1uM” value did it give?
A: 6.95%

Q: How did the “hERG current change (%, negative = inhibition) at 1uM” value turn out when `CCOC(=O)N1CCN(C(=O)CSc2ccc3nnc(-c4ccccn4)n3n2)CC1` was run?
A: 2.22%

Q: For `c1ccc2oc(-c3[nH]ncc3CN3CCSCC3)cc2c1`, which “hERG current change (%, negative = inhibition) at 1uM” value is on record?
A: 9.72%

Q: With `Cc1ccc(NC(=O)c2ccsc2)cc1NS(C)(=O)=O` as the compound, how does the “hERG current change (%, negative = inhibition) at 1uM” value read?
A: 15.1%

Q: How did the “hERG current change (%, negative = inhibition) at 1uM” value turn out when `CCN(CC(=O)Nc1ccc(OC(F)F)cc1)C1CCCCC1` was run?
A: -61.6%

Q: How did the “hERG current change (%, negative = inhibition) at 1uM” value turn out when `Fc1ccc(-c2nc3c(-c4ccc(F)cc4)cnn3cc2CCN2CCOCC2)cc1` was run?
A: -3.19%

Q: For `CN(C)c1cc(NC(=O)CNC(C)(C)C)c2ccccc2n1.O=C(O)C(=O)O`, which “hERG current change (%, negative = inhibition) at 1uM” value is on record?
A: 2.05%

Q: For `CC(C)c1ccc(O)c(CN2CCN(c3ccccc3)CC2)c1`, which “hERG current change (%, negative = inhibition) at 1uM” value is on record?
A: 10.3%

Q: Which “hERG current change (%, negative = inhibition) at 1uM” value does the source give for `N#Cc1ccc(OCC(O)CN2CCN(CC(O)COc3ccc(C#N)cc3)CC2)cc1` (stereo not shown) here?
A: -91.3%
